Key:
Experiment in all cases: SPOT peptide array binding signal intensity (averaged, normalized) (arbitrary units (background-subtracted, floor 0; scale differs between SH3 domains)); higher = stronger binding of the SH3 domain to the peptide
[1] = target: CaNbp2
How it was run: (§1)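 GST-SH3 fusions from four yeast species, purified on glutathione Sepharose, were incubated at 10 μg/ml overnight at 4°C on membranes of synthetic 15-mer peptides in which cysteines were replaced with serines. Binding signal is the normalized, background-subtracted spot intensity averaged over replicates, in domain-specific arbitrary units.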

[2] = target: CaRvs167
How it was run: as §1

[3] = target: CaRvs167-3
How it was run: as §1

[4] = target: CaSho1
How it was run: as §1

[5] = target: CaSla1-D1-D2
How it was run: as §1

[6] = target: CaSla1-D3
How it was run: as §1

[7] = target: ScAbp1
How it was run: as §1

[8] = target: ScBbc1
How it was run: as §1

[9] = target: ScBem1-D1
How it was run: as §1

[10] = target: ScBzz1-D1
How it was run: as §1

[11] = target: ScBzz1-D2
How it was run: as §1

[12] = target: ScCyk3
How it was run: as §1

[13] = target: ScFus1
How it was run: as §1

[14] = target: ScHof1
How it was run: as §1

[15] = target: ScHse1
How it was run: as §1

[16] = target: ScLsb1
How it was run: as §1

[17] = target: ScLsb2
How it was run: as §1

[18] = target: ScLsb3
How it was run: as §1

[19] = target: ScLsb4
How it was run: as §1

[20] = target: ScMyo3
How it was run: as §1

[21] = target: ScMyo5
How it was run: as §1

[22] = target: ScNbp2
How it was run: as §1

[23] = target: ScPex13
How it was run: as §1

[24] = target: ScRvs167
How it was run: as §1

[25] = target: ScSho1
How it was run: as §1

[26] = target: ScSla1-D1-D2
How it was run: as §1

[27] = target: ScSla1-D3
How it was run: as §1

[28] = target: SpAbp1-D1
How it was run: as §1

[29] = target: SpBbc1
How it was run: as §1

[30] = target: SpBzz1-D1
How it was run: as §1

[31] = target: SpBzz1-D2
How it was run: as §1

[32] = target: SpCyk3
How it was run: as §1

[33] = target: SpHof1
How it was run: as §1

[34] = target: SpHof1-2
How it was run: as §1

[35] = target: SpHof1-3
How it was run: as §1

[36] = target: SpHse1
How it was run: as §1

[37] = target: SpLsb1
How it was run: as §1

[38] = target: SpLsb4
How it was run: as §1

[39] = target: SpMyo1
How it was run: as §1

[40] = target: SpNbp2
How it was run: as §1

[41] = target: SpPex13
How it was run: as §1

[42] = target: SpRvs167
How it was run: as §1

[43] = target: SpSla1-D1-D2
How it was run: as §1

[44] = target: SpSla1-D3
How it was run: as §1

[45] = target: AgAbp1
How it was run: as §1

[46] = target: AgBbc1
How it was run: as §1

[47] = target: AgBem1-D1
How it was run: as §1

[48] = target: AgBzz1-D1
How it was run: as §1

[49] = target: AgBzz1-D2
How it was run: as §1

[50] = target: AgCyk3
How it was run: as §1

[51] = target: AgFus1
How it was run: as §1

[52] = target: AgHof1
How it was run: as §1

[53] = target: AgHse1
How it was run: as §1

[54] = target: AgLsb1
How it was run: as §1

[55] = target: AgLsb4
How it was run: as §1

[56] = target: AgMyo5
How it was run: as §1

[57] = target: AgNbp2
How it was run: as §1

[58] = target: AgRvs167
How it was run: as §1

[59] = target: AgSho1
How it was run: as §1

[60] = target: AgSla1-D1-D2
How it was run: as §1

[61] = target: AgSla1-D3
How it was run: as §1

[62] = target: CaAbp1-D1
How it was run: as §1

[63] = target: CaAbp1-D2
How it was run: as §1

[64] = target: CaBbc1
How it was run: as §1

[65] = target: CaBem1-D1
How it was run: as §1

[66] = target: CaBzz1-D1
How it was run: as §1

[67] = target: CaBzz1-D2
How it was run: as §1

[68] = target: CaCyk3
How it was run: as §1

[69] = target: CaFus1
How it was run: as §1

[70] = target: CaHof1
How it was run: as §1

[71] = target: CaHse1
How it was run: as §1

[72] = target: CaLsb1
How it was run: as §1

[73] = target: CaLsb4
How it was run: as §1

[74] = target: CaMyo5
How it was run: as §1

SSTPTTPERPKRKSG
SPOT peptide array binding signal intensity [1]: 28.5
SPOT peptide array binding signal intensity [2]: 110
SPOT peptide array binding signal intensity [3]: ≤ 0
SPOT peptide array binding signal intensity [4]: 9.5
SPOT peptide array binding signal intensity [5]: 480
SPOT peptide array binding signal intensity [6]: ≤ 0
SPOT peptide array binding signal intensity [7]: 66
SPOT peptide array binding signal intensity [8]: 2030
SPOT peptide array binding signal intensity [9]: 3
SPOT peptide array binding signal intensity [10]: 15
SPOT peptide array binding signal intensity [11]: 7.5
SPOT peptide array binding signal intensity [12]: ≤ 0
SPOT peptide array binding signal intensity [13]: ≤ 0
SPOT peptide array binding signal intensity [14]: ≤ 0
SPOT peptide array binding signal intensity [15]: 33.5
SPOT peptide array binding signal intensity [16]: 260
SPOT peptide array binding signal intensity [17]: 1
SPOT peptide array binding signal intensity [18]: 5780
SPOT peptide array binding signal intensity [19]: 836
SPOT peptide array binding signal intensity [20]: ≤ 0
SPOT peptide array binding signal intensity [21]: ≤ 0
SPOT peptide array binding signal intensity [22]: ≤ 0
SPOT peptide array binding signal intensity [23]: 78.2
SPOT peptide array binding signal intensity [24]: 902
SPOT peptide array binding signal intensity [25]: ≤ 0
SPOT peptide array binding signal intensity [26]: 290
SPOT peptide array binding signal intensity [27]: 15
SPOT peptide array binding signal intensity [28]: 85
SPOT peptide array binding signal intensity [29]: 22.2
SPOT peptide array binding signal intensity [30]: 64
SPOT peptide array binding signal intensity [31]: ≤ 0
SPOT peptide array binding signal intensity [32]: ≤ 0
SPOT peptide array binding signal intensity [33]: 2.5
SPOT peptide array binding signal intensity [34]: 2
SPOT peptide array binding signal intensity [35]: 177
SPOT peptide array binding signal intensity [36]: 11
SPOT peptide array binding signal intensity [37]: 1030
SPOT peptide array binding signal intensity [38]: 8450
SPOT peptide array binding signal intensity [39]: ≤ 0
SPOT peptide array binding signal intensity [40]: ≤ 0
SPOT peptide array binding signal intensity [41]: ≤ 0
SPOT peptide array binding signal intensity [42]: 450
SPOT peptide array binding signal intensity [43]: 8
SPOT peptide array binding signal intensity [44]: ≤ 0

RRARRQMGIPTISQV
SPOT peptide array binding signal intensity [45]: 125
SPOT peptide array binding signal intensity [46]: 71.8
SPOT peptide array binding signal intensity [47]: 252
SPOT peptide array binding signal intensity [48]: 41
SPOT peptide array binding signal intensity [49]: 35
SPOT peptide array binding signal intensity [50]: 5
SPOT peptide array binding signal intensity [51]: 716
SPOT peptide array binding signal intensity [52]: 83.8
SPOT peptide array binding signal intensity [53]: 854
SPOT peptide array binding signal intensity [54]: 9.75
SPOT peptide array binding signal intensity [55]: 138
SPOT peptide array binding signal intensity [56]: 5
SPOT peptide array binding signal intensity [57]: 724
SPOT peptide array binding signal intensity [58]: 10.7
SPOT peptide array binding signal intensity [59]: 287
SPOT peptide array binding signal intensity [60]: 99.5
SPOT peptide array binding signal intensity [61]: 14.5
SPOT peptide array binding signal intensity [62]: 514
SPOT peptide array binding signal intensity [63]: 941
SPOT peptide array binding signal intensity [64]: 197
SPOT peptide array binding signal intensity [65]: 299
SPOT peptide array binding signal intensity [66]: 98.5
SPOT peptide array binding signal intensity [67]: 115
SPOT peptide array binding signal intensity [68]: 25.5
SPOT peptide array binding signal intensity [69]: 657
SPOT peptide array binding signal intensity [70]: ≤ 0
SPOT peptide array binding signal intensity [71]: 278
SPOT peptide array binding signal intensity [72]: 2.25
SPOT peptide array binding signal intensity [73]: 806
SPOT peptide array binding signal intensity [74]: 12.5
SPOT peptide array binding signal intensity [1]: 1560
SPOT peptide array binding signal intensity [2]: 58
SPOT peptide array binding signal intensity [3]: 89.8
SPOT peptide array binding signal intensity [4]: 758
SPOT peptide array binding signal intensity [5]: 385
SPOT peptide array binding signal intensity [6]: 104
SPOT peptide array binding signal intensity [7]: 152
SPOT peptide array binding signal intensity [8]: 35.5
SPOT peptide array binding signal intensity [9]: 100
SPOT peptide array binding signal intensity [10]: 11.5
SPOT peptide array binding signal intensity [11]: 54.5
SPOT peptide array binding signal intensity [12]: 53.5
SPOT peptide array binding signal intensity [13]: 671
SPOT peptide array binding signal intensity [14]: 0.5
SPOT peptide array binding signal intensity [15]: 2110
SPOT peptide array binding signal intensity [16]: 72.5
SPOT peptide array binding signal intensity [17]: 2
SPOT peptide array binding signal intensity [18]: 639
SPOT peptide array binding signal intensity [19]: 121
SPOT peptide array binding signal intensity [20]: 2.25
SPOT peptide array binding signal intensity [21]: 1.5
SPOT peptide array binding signal intensity [22]: 1060
SPOT peptide array binding signal intensity [23]: 96.9
SPOT peptide array binding signal intensity [24]: 95
SPOT peptide array binding signal intensity [25]: 978
SPOT peptide array binding signal intensity [26]: 484
SPOT peptide array binding signal intensity [27]: 308
SPOT peptide array binding signal intensity [28]: 416
SPOT peptide array binding signal intensity [29]: 12.2
SPOT peptide array binding signal intensity [30]: 143
